Source: PubChem BioAssay
hcDAF12 agonist: activates DAF-12 receptor from parasite H. contortus; activation, % at 6.8 µM; HEK293 hcDAF-12 lit1-tk-luc reporter, luminescence; 0% DMSO, 100% Δ7-dafachronic acid; actives 1.4% (n = 370,000);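 active = activation above the mean of all tested compounds plus 3 SD, cut at about 5.5% in these data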;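 also: 100% = response to 3 µM Δ7-dafachronic acid high control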
DAX1 inh-1: inhibits human nuclear receptor DAX1. P51843. HEK293 Gal4-DAX1 luciferase reporter, luminescence. inhibition, % at 6.75 µM. actives 0.99% (n = 340,000);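 active = inhibition above the mean over all tested compounds plus 3 SD, cut at about 4.2% in these data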;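 also: 0% = DAX1-transfected cells with DMSO and 100% = empty-vector control cells with DMSO; inhibition shows as a rise in luminescence from relieved DAX1 repression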
Target sequence (P51843 207-470 limits assumed): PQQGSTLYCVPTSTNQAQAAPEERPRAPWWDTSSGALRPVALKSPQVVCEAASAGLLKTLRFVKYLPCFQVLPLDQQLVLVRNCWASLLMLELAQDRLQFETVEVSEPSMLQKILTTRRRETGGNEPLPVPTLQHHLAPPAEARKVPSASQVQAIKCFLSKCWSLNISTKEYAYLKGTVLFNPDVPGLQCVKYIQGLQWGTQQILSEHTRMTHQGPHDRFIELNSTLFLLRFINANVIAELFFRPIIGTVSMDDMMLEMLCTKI
ssDAF-12 act: activators of S. stercoralis DAF-12 nuclear receptor; HEK293 ssDAF-12/GRIP1 lit1-tk-luc reporter, luminescence; % of 3 µM dafachronic acid response; activation, % at 6.8 µM; AID 652126; actives 1% (n = 370,000);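 active = activation above the mean over all tested compounds plus 3 SD, cut at about 0.9% in these data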;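 also: 0% = DMSO-only wells and 100% = 3 µM delta7-dafachronic acid wells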
SMARCA2 activ: activators of SMARCA2 function. MG213 cells, MMTV-luciferase reporter, dexamethasone, overnight. activation, % at 9.1 µM. actives 1% (n = 370,000). AID 652017; in the data active = activation above about 7.8%;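 also: 0% = vehicle wells and 100% = reference activator wells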
hgDAF12 agonist: activates the H. glycines DAF-12 receptor ligand-binding domain. actives 1.8% (n = 370,000). HEK293 GAL4-hgDAF12 UAS-luciferase reporter, agonist luminescence; normalized to butyrate control. activation, % at 6.8 µM. AID 687014;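 active = activation above a cutoff set at the mean of all screened compounds plus 3 SD, cut at about 10% in these data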;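 also: 0% = DMSO wells and 100% = sodium butyrate wells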
DAX1 inh-2: DAX1 (NR0B1) inhibition, primary screen | actives 1.1% (n = 370,000) | inhibition, % at 6.8 µM | HEK293T StAR-luciferase reporter, SF-1/DAX-1 repression relief;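 active = inhibition above the mean over all tested compounds plus 3 SD, cut at about 3.6% in these data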;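 also: 0% = DAX-1 cells with DMSO and 100% = cells lacking DAX-1 with DMSO; higher inhibition means more luminescence from relief of DAX-1 repression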
* = called active by the depositor; . = no result shown. In the library only some 4.8% were active in any assay of this set; here they are far more common.

SMILES	hcDAF12 agonist	DAX1 inh-1	ssDAF-12 act	SMARCA2 activ	hgDAF12 agonist	DAX1 inh-2
CCOC(=O)[C@]12CCCC3=C1N(CCC3)C(=O)[C@@H](CC(=O)N1CCCCC1)C2	1	.	-1	-4	-3	0
CC(=O)c1cccc(NC(=O)c2onc(C)c2Cl)c1	-2	1	-1	1	1	1
CC1(NC(=S)NCCCCCCNC(=S)NC2(C)CCS(=O)(=O)C2)CCS(=O)(=O)C1 (stereo unspecified)	-1	5.0*	-2	-2	0	1
CCOc1cc2c(cc1O)C(=NOC)CC1C2CCC2(C)C(O)CCC12 (stereo unspecified)	1	1	-1	-5	-6	4.3*
CC(C)(C)NC(=O)c1cc(-c2ccc3c(c2)OCO3)nc2ccccc12	5.9*	0	0	-1	4	-1
O=C(Nc1nccs1)c1ccc2nccnc2c1	1	4.6*	-1	2	10	0
C[C@H](O)[C@@H]1CN2CCc3ccc(N4CCOCC4)cc3[C@@H]2C[C@@H]1N(C)C(=O)c1cccc(Cl)c1	-2	.	-1	-3	-2	-1
COc1ccccc1NS(=O)(=O)c1cccc(C(=O)NCC2(N3CCCCC3)CCCCC2)c1	0	1	-1	-3	0	4.0*
O=C(CCc1ccccc1)Nc1ccc2ccccc2n1	5	2	-1	1	12*	3
O=C(O)CC1(c2ccccc2)C(=O)c2ccccc2C1=O	-1	0	-1	2	-1	0
Cc1cc(NC(=O)C(C)SCC(=O)Nc2cc(C(F)(F)F)ccc2N2CCCCC2)no1 (stereo unspecified)	0	-2	-1	0	2	1
COC(=O)C1CN(Cc2ccc(F)cc2)CCS(=O)(=O)N1Cc1ccc(OC)cc1 (stereo unspecified)	1	.	-1	-2	2	1
Cc1cccc(/C=N/n2c(-c3cc(-c4ccccc4)n[nH]3)n[nH]c2=S)c1	0	0	-1	1	3	0
CC(C)C[C@H]1COc2cccc(NCCO)c2S(=O)(=O)N1	0	.	-2	-3	0	1
COc1cccc(CN(C)C(=O)c2cccc(S(=O)(=O)NCc3ccccc3)c2)c1OC	0	-1	-1	-2	-1	-2
Cc1ccc(C)c(NC(=O)c2cccc3c2-c2ccccc2C3=O)c1	0	.	0	2	-3	0
CNC(=O)c1c(Cl)cnn1-c1ccc(C)cc1	3	0	0	2	12*	2
Cc1ccc(NC(=O)OCCCN2C(=O)CCC23CCC(C)CC3)cc1C (stereo unspecified)	1	.	-1	-4	-3	-1
O=C(CC(=O)c1ccccc1)Nc1cccnc1	0	0	-2	2	1	1
C=CCC1(CC=C)CCCN1C(=O)c1ccc2oc(CCCC)nc2c1	6.3*	4.9*	0	1	12*	1
C(=NOCc1ccccc1)c1ccncc1	1	1	-1	-3	4	1
Cc1cccc(NC(=O)c2c(C)nc3ccccn23)c1	-1	-1	-1	0	3	1
CSCCC(NC(=O)c1ccco1)C(=O)NC1CCC(C)CC1 (stereo unspecified)	3	0	-1	2	2	3.7*
O=C(O)c1ccc(-n2c(-c3cc(C4CC4)[nH]n3)n[nH]c2=S)cc1	-1	4.6*	-1	4	-1	1
O=C(Nc1ccc(OC(F)(F)F)cc1)Nc1c(-c2ccccc2)nc2ncccn12	-2	.	-1	-2	-1	0
Cc1ccc(-n2nc(C)c3c(C(=O)OCC(=O)N(C)C4CCS(=O)(=O)C4)cc(-c4ccccc4)nc32)cc1 (stereo unspecified)	6.2*	0	-1	-5	-3	0
O=C(CCCN1C(=O)c2ccccc2C1=O)NCCCN1CCOCC1	5	0	0	-2	-1	1
O=C(CSc1nc2ccccc2c(=O)[nH]1)NC1CCCCC1	0	.	0	.	3	.
OCCNc1nc(-c2ccccc2)nc2ccccc12	1	0	1.1*	1	5	0
